# High-throughput results as filed in PubChem.
# Rpn11 inh: Rpn11 (PSMD14) deubiquitinase inhibitors, primary screen, biochemical, fluorescence polarization, uHTS. 26S proteasome non-ATPase regulatory subunit 14 (Homo sapiens), O00487. human 26S proteasome, Ub4-pepOG fluorescence polarization; 20S core pre-blocked with epoxomicin. calls only at 20 µM. 0.59% of 360,000 active. AID 588493, 2011;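 active = inhibition at 20 µM, scaled to each plate's controls, above about 33%, limit read from the data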
# PKA-R2B act: activators of PKA-R2B holoenzyme, primary screen, biochemical, fluorescence polarization, Cy5-IP20, human | cAMP-dependent protein kinase catalytic subunit beta (Homo sapiens) + cAMP-dependent … | PKA-R2B holoenzyme dissociation; R2B truncated from residue 108, S112A mutant; 0% DMSO only, 100% 113 µM cGMP | activation, % at 11.4 µM | 0.079% of 340,000 active | AID 504700, 2011;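 active = activation above a cutoff set at the mean over all compounds plus 3 SD, cut at about 18% in these data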;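 note: higher means more holoenzyme dissociation and a rise in polarization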
# Target sequence (P31323 whole entry, looked up, other chains not shown, the tested form may be a part): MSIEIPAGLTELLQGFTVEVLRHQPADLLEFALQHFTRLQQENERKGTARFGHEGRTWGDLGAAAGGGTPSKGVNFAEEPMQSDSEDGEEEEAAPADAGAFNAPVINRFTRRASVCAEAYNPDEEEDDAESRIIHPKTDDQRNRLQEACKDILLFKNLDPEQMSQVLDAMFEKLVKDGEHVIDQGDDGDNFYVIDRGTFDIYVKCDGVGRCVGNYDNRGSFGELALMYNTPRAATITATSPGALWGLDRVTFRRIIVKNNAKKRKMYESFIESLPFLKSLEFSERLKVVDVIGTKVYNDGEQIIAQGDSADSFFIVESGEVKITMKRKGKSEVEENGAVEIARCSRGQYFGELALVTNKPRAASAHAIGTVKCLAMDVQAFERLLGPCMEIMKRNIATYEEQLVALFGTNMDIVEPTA
# Neddylation inh: inhibitors of cullin neddylation, primary screen, biochemical, TR-FRET, uHTS, NAE and Ubc12 | NEDD8-conjugating enzyme Ubc12 (Homo sapiens) + NEDD8-activating enzyme E1 regulatory … | inhibition, % at 25 µM | 0.58% of 360,000 active; in the data active = inhibition above about 36%
# PKA-R1A act: activators of PKA-R1A holoenzyme, primary screen, biochemical, fluorescence polarization, Cy5-IP20, bovine R1A, mouse PKAc | cAMP-dependent protein kinase type I-alpha regulatory subunit (Bos taurus) + … | PKA-R1A dissociation; scaled: DMSO 0%, 113 µM cGMP 100% | activation, % at 11.4 µM | 0.083% of 340,000 active | AID 504707, 2011;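 active = percent activation above the mean of all tested compounds plus 3 SD, cut at about 19% in these data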;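 note: higher means more PKAc released from R1A so a rise in polarization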
# Neddyl inh conf: blockade of NEDD8 conjugation to cullin – biochemical, TR-FRET, single concentration, confirmation. calls only at 25 µM. 13% of 1,800 active. TR-FRET cullin neddylation biochemical assay. shares compounds with Neddylation inh; in the data active = inhibition above about 40%;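 note: neddylation substrate is the cullin 1 ring ligase complex with SKP2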
# A number is an active result; - = inactive; . = no result given; + = active, no number. In the library only some 1.3% were active in any assay of this set; here they are far more common.
SMILES,Rpn11 inh,PKA-R2B act,Neddylation inh,PKA-R1A act,Neddyl inh conf
Cc1nc2c(C(=O)N3CCCC3)cnn2c(C)c1Cc1c(F)cccc1Cl,-,-,.,-,.
COC(=O)C1=CN(Cc2cccs2)C=C(C(=O)OC)C1c1ccc(OC)cc1OC,-,-,.,-,.
Cc1cc(NC(=O)CCC(=O)N(c2cccnc2)C(C(=O)NC2CCCC2)c2ccccc2)no1 (stereo not drawn),-,-,-,-,.
O=C(CC(O)(CC(=O)OCc1ccccc1)C(=O)OCc1ccccc1)OCc1ccccc1,-,-,-,-,.
CS(=O)(=O)c1ccc(S(=O)(=O)N2CCN(C(=O)C(O)c3ccccc3)CC2)cc1 (stereo not drawn),.,.,-,.,.
CC1CCCCN1C(=O)Cn1c(=O)oc2cc(S(=O)(=O)N3CCCC3)ccc21 (stereo not drawn),-,-,-,-,.
CCc1nc2ccc(C(=O)N3CCN(c4ccccc4)CC3)cn2c1N(CCC(C)C)CCN(C)C,-,.,-,.,.
COc1ccc(Nc2nc(N3CCCCC3)nc3ccccc23)c(OC)c1,-,-,40,-,.
N=c1n(Cc2ccccc2)c2ccccc2n1CC(O)c1ccco1 (stereo not drawn),-,-,39,-,-
O=C(NCCCN1CCOCC1)C(c1ccccc1)c1ccccc1,-,-,-,-,.
Cc1c(OCC(=O)NCc2ccccn2)ccc2c3c(c(=O)oc12)CCCC3,-,-,-,-,.
COC(=O)c1sccc1NC(=O)c1ccc2c(c1)OCO2,-,-,-,-,.
CN1CCCCc2c1nc1c(c2N)CCCC1,-,-,39,-,-
Cc1cc(C)c(C#N)c(N2CCOCC2)n1,-,-,46,-,+
CC(=O)c1ccc(N2CCN(C(=O)CCC(=O)Nc3ccc4nc(N5CCN(C)CC5)cc(C)c4c3)CC2)cc1,-,-,-,-,.
Cc1ccc(S(=O)(=O)Nc2ccc(-c3cn4ccc(C)cc4n3)cc2)cc1,-,-,41,-,-
Fc1ccc(-n2nnnc2-c2cnc(-c3cccs3)nc2C(F)(F)F)cc1,-,-,-,-,.
COc1ccc2[nH]c3c(=O)n(N)c(C)nc3c2c1,-,-,.,-,.
Cc1noc(C)c1COc1ccccc1C(=O)NCc1ccco1,-,-,-,-,.
OCC(O)CNC(=S)NC1CCCCC1 (stereo not drawn),-,-,-,-,.
COc1ccc(CC(=O)NCCc2ccc(S(N)(=O)=O)cc2)cc1,-,-,-,-,.
CCOc1cc(CN2CCc3c([nH]c4ccccc34)C2)ccc1OC,-,-,-,-,.
CC(C)Cn1nc(NC(=O)c2ccco2)c2cc3ccccc3nc21,-,-,46,-,.
COc1ccc(-c2nc3ccc(C(=O)NCCCN4CCOCC4)cc3nc2-c2ccc(OC)cc2)cc1,-,-,46,-,-
O=C(CSc1nnc(SCc2ccccc2)s1)N/N=C/c1c[nH]c2ccccc12,-,-,-,-,.
SMILES,Rpn11 inh,PKA-R2B act,Neddylation inh,PKA-R1A act,Neddyl inh conf
CCCCn1c(N)c(N(CC(C)C)C(=O)c2cc3ccccc3cc2OC)c(=O)[nH]c1=O,-,-,-,-,.
CC(=O)Nc1ccc2nsnc2c1,-,.,-,.,.
Cc1cc(C)n2nc(SCC(=O)N(C)c3c(N)n(Cc4ccccc4)c(=O)[nH]c3=O)nc2n1,-,-,-,-,.
NCCCCc1ccc2ccc3cccc4ccc1c2c34,-,-,52,-,-
Cc1cccn2c(=O)c3cc(C(=O)N4CCCC(C)C4)sc3nc12 (stereo not drawn),-,-,54,-,-
COc1cc(/C=N/n2nnnc2N)ccc1O,-,-,-,-,.
O=Nc1c2cc(-c3ccccc3)[nH]nc-2c2ccccc12,-,-,-,-,.
Cc1c(OCc2ccc(C(=O)O)o2)ccc2c3c(c(=O)oc12)CCC3,-,-,51,-,-
Clc1ccc2[nH]c3c(NCCCN4CCOCC4)ncnc3c2c1,-,-,38,-,-
CCCCN(C)C(=O)CCC(=O)Nc1ccc2nc(N3CCN(C)CC3)cc(C)c2c1,-,-,45,-,-
Cc1cccc(C)c1-n1cccc1/C=C1/C(=N)N2C(=NC1=O)SN=C2S(C)(=O)=O,-,-,-,-,.
Cc1[nH]c2ccc(C(=O)OC(C)C(=O)N(C)c3ccccc3)cc2c1C (stereo not drawn),-,-,41,-,-
CC(NC(=O)C1CC=CCC1C(=O)O)C1CC2CCC1C2 (stereo not drawn),-,-,-,-,.
Cn1c(=O)c2nc(NCc3ccccc3)cnc2n(C)c1=O,-,-,64,-,+
COc1cc(/C=N/n2nnnc2N)cc(OC)c1OC,-,-,39,-,-
CCOc1ccc(CCNC(=O)Cn2nc(C)c3c(C)n(-c4ccccc4)nc3c2=O)cc1OCC,-,-,-,-,.
O=C(Nc1cc2c3c(c1)C1CCCC1CN3CC1CCCC21)c1ccccc1 (stereo not drawn),-,-,51,-,-
COCc1ccc(CN2CCc3c([nH]c4ccccc34)C2CC(C)C)o1 (stereo not drawn),-,-,40,-,-
CC1=[N+](C)c2c(ccc3cccnc23)C1(C)C,-,31,-,24,.
Cc1cc2ccccn2c1C(=O)c1cccc([N+](=O)[O-])c1,-,-,-,-,.
C#CCOCCOCCOCCNc1nc(N2CCN(C(=O)CCCCCCCCCCNC(=O)[C@@H](CCSC)n3cc(CCO)nn3)CC2)nc(N2CCN(C(=O)CCCCCCCCCCNC(=O)[C@H]([C@@H](C)CC)n3cc(CCCCN=C(N)N)nn3)CC2)n1,+,-,-,-,.
CCCCN=C1NC(=O)C(CC(=O)NCCc2ccc(OC)cc2)S1 (stereo not drawn),-,-,-,-,.
CCOC(=O)C1CCCN(c2cc(C)nc3cc(-c4ccc(F)cc4)nn23)C1 (stereo not drawn),-,-,57,-,-
COc1ccc(OC)c2[nH]c(=O)c(CCNC(=O)c3ccc4c(c3)OCO4)cc12,-,-,41,-,-
Cc1cc(N2CCN(C)CC2)nc2ccc(NC(=O)CCC(=O)NCCc3ccc(Cl)cc3)cc12,-,-,42,-,-
SMILES,Rpn11 inh,PKA-R2B act,Neddylation inh,PKA-R1A act,Neddyl inh conf
CCOC(=O)C(=CNc1ccc(NC2=NCC(C)S2)cc1)C(=O)OCC (stereo not drawn),-,-,45,-,-
OC[C@@H]1CN(Cc2ccco2)C[C@H](n2cnc3c(Nc4ccccc4)ncnc32)O1,-,.,43,.,.
CCC(OC(=O)c1ccco1)C(=O)NCc1ccc2c(c1)OCO2 (stereo not drawn),-,-,-,-,.
Cc1ccc(-c2cc(C(=O)N/N=C/c3ccc([N+](=O)[O-])o3)c3ccccc3n2)o1,-,-,.,-,.
NC(=O)COC(=O)c1ccccc1Nc1ccc(SC(F)F)cc1,-,-,41,-,-
O=C(NCC1CCCO1)c1ccc2c3n(nc2c1)-c1ccccc1CO3 (stereo not drawn),-,-,42,-,-
COc1ccc(CN2CCc3c([nH]c4ccccc34)C2)cc1Br,-,-,41,-,-
